“And” between values parts separate entries of the source, which are not always exact repeats. Equal entries are not always repeated. About 8,200 (3.7%) of roughly 220,000 compounds were called active.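 How the source made its calls: active means compounds that reduced the stress-induced luciferase reporter signal by more than about 70% of percent inhibition (limit read from the data); inactive means the rest.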 Many of the other results were omitted from the sample, so actives are more common in it than they were. More than one record can exist for a structure, and the calls need not agree.
Assay: blockers of ER-stress CHOP reporter expression – cell-based, unfolded protein response, luciferase reporter, primary screen (AID 2732);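 further: 0% = tunicamycin plus vehicle and 100% = wells without tunicamycin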
Conditions: CHO-K1 CHOP-promoter luciferase, tunicamycin-induced, 15-18 h; at 10 µM; stronger effect = higher value

Structure (SMILES)	inhibition
Cn1nnnc1SCc1cc(=O)[nH]c2ccccc12	6.42% (inactive)
COc1cccc(Nc2nc(N)c([N+](=O)[O-])c(NCc3ccco3)n2)c1	38.9% (inactive)
Cc1cc(OCCCCOc2ccc(C#N)cc2)ccc1[N+](=O)[O-]	32.1% (inactive)
Cc1nn(Cc2ccccc2)c(C)c1C(=O)NCCN1C(=O)S/C(=C\c2ccc(F)cc2)C1=O	56.3% (inactive)
Cn1c(SCC(=O)Nc2ccc(Cl)cc2)nc(O)cc1=O	-3.96% (inactive)
O=C(c1[nH]ncc1-c1ccc(Cl)cc1)C1CO1 (centres undefined)	-97.8% (inactive)
COc1ccc(Cn2c(C)c(C)c(C#N)c2NC(=O)Nc2ccc(F)cc2)cc1	94.3% (active)
CC1=NNC(=O)C1CCC(=O)N/N=C(\C)c1ccc(Cl)cc1 (centres undefined)	5.21% (inactive)
CC(C)Cn1c(N)c(C(=O)NCc2cccs2)c2nc3ccccc3nc21	89% (active)
Cc1ccc(/C=N/NC(=O)CSc2ccccn2)o1	-0.26% (inactive)
CC1=C/C(=N\S(=O)(=O)c2ccccc2)C(C(C)C)=CC1=O	49.7% (inactive)
COC(=O)C1=C(C)N(C)C(C)=C(C(=O)OC)C1c1cccc(Br)c1	71.4% (active)
NC1=NC[C@@H](Cc2ccc(O)cc2)N1CC1CCCCC1	-9.28% (inactive)
O=C(c1ccccn1)c1ncc(C(F)(F)F)cc1Cl	23.4% (inactive)
CC1(C)CC(=O)C=C(Nc2ccccc2)C1	5.42% (inactive)
c1ccc(-c2noc(-c3cccs3)n2)nc1	22.5% (inactive)
O=[N+]([O-])/C=C1\CCCCCN1	-14.7% (inactive)
Cc1cnc(NC(=O)Cn2cnc3c2c(=O)n(C)c(=O)n3C)s1	-10.1% (inactive)
COc1ccc2[nH]cc(/C=C(/C#N)S(=O)(=O)c3ccccc3)c2c1	70.3% (active)
Cc1cccc(C)c1Nc1c(-c2ccccc2O)nc2ncccn12	6.71% (inactive)
O=C(O)CCC(=O)Nc1nc2ccc([N+](=O)[O-])cc2s1	-7.8% (inactive)
Cc1ccc(C(c2nnnn2CS(=O)(=O)c2ccc(C)cc2)N2CCC(C(N)=O)CC2)cc1 (centres undefined)	33.9% (inactive)
O=C(Cc1csc(Nc2nc(=S)[nH]c3ccccc23)n1)NCCCN1CCN(c2cccc(Cl)c2)CC1	79.8% (active)
S=c1[nH]nc(-c2ccncc2)n1/N=C/c1ccccc1Cl	9.19% (inactive)
COc1cc(C(F)(F)F)c(C(=O)N(C)c2ccc(Cl)cc2)cn1	13.6% (inactive)

Structure (SMILES)	inhibition
O=C(O)c1cccc(NC(=O)c2cc(-c3cccc(Cl)c3)nc3ccccc23)c1	-25% (inactive)
O=C(CSc1nc2ccccc2s1)Nc1ccc(C(=O)O)cc1	-1.84% (inactive)
Cc1cc(=O)[nH]c(N/N=C/c2ccc3c(c2)OCCO3)n1	-1.69% (inactive)
CCOC(=O)c1ccn(-c2nc(-c3ccco3)cc(C(F)(F)F)n2)n1	7.61% (inactive)
COc1cccc(-c2cnc(OC(C)(C)C)nc2OC(C)(C)C)c1	91.8% (active)
CCOC(=O)Nc1ccc(NC(=O)OCC)cc1	26.9% (inactive)
Cc1cc(C)cc(N(CC(=O)NCC2CCCO2)S(=O)(=O)c2c(C)noc2C)c1 (centres undefined)	23.4% (inactive)
O=C(CNC(c1ccccc1)c1ccccc1)Nc1ccc(F)cc1	23.2% (inactive)
CCOC(=O)Cn1c(-c2cccnc2Cl)nc2ccccc21	-1.12% (inactive)
C=C(C)C(=O)Nc1cccc(C2=NOC3(C2)C[C@H](C(N)=O)N(C(=O)C(c2ccccc2)c2ccccc2)C3)c1 (some centres undefined)	-8.97% (inactive)
COc1ccccc1C(c1nnnn1C(C)(C)C)N1CCN(Cc2ccccc2)CC1 (centres undefined)	-9.46% (inactive)
O=C(CCl)Nc1cccc(CP(=O)(c2ccccc2)c2ccccc2)c1	-134% (inactive)
O=C(CSc1nc2ccccc2o1)N/N=C/c1ccccc1C(=O)O	-2.6% (inactive)
Cc1noc(C)c1-c1nc(CSc2ccc(Cl)cc2)no1	20.1% (inactive)
COc1ccc(N2CCC(CNC(=S)Nc3c(C)cccc3C)C2)cc1 (centres undefined)	18.6% (inactive)
O=C(Cc1ccccc1)N1N=C(c2ccncc2)CC1(O)C(F)(F)F (centres undefined)	4.37% (inactive)
O=C(c1cc(-c2ccc(O)cc2)on1)N1CCCc2ccccc21	40.4% (inactive)
CCOC(=O)c1c(NC(=O)c2ccc(Br)o2)sc2c1CCCC2	22.6% (inactive)
O=C1NC[C@@H](Cc2ccc(O)cc2)N(CCc2cccc(F)c2)C1=O	-6.82% (inactive)
Cc1nn2c(NCCN(C)C)c3c(nc2c1-c1ccccc1)CCC3	-22% (inactive)
Cc1cc(-c2n[nH]c(=S)n2/N=C/C(Br)=C/c2ccccc2)n[nH]1	106% (active)
CSc1nnc(-c2ccc(C(F)(F)F)cn2)o1	-2.28% (inactive)
O=C(COc1ccccc1)NCCc1nc2ccccc2[nH]1	-0.39% (inactive)
COCCn1c(=NC(=O)c2ccccc2[N+](=O)[O-])sc2cc(S(C)(=O)=O)ccc21	-7.33% (inactive)
COc1cccc(C2c3[nH]c4ccccc4c3CCN2Cc2cccc(C)n2)c1 (centres undefined)	8.45% (inactive)

Structure (SMILES)	inhibition
CC(=O)NNC(=O)c1csc(Cc2c(Cl)sc3ccc(Cl)cc23)n1	32.1% (inactive)
CC1CC(NC(=O)/C(C#N)=C/c2ccc[nH]2)CC(C)(C)C1 (centres undefined)	-0.59% (inactive)
CCOC(=O)Cn1c2c(c(-c3ccccc3OC)cc1=O)CCCC2	77.2% (active)
Fc1ccc(-n2c(Cc3ccccc3)nnc2SCc2nc(-c3ccc(Cl)cc3)no2)cc1	82.2% (active)
Cc1cc(C(=O)Nc2ccccc2N2CCOCC2)c2ccccc2n1	26.9% (inactive)
O=C(Nc1ccc(F)c(Cl)c1)C1CCN(S(=O)(=O)c2cccnc2)CC1	24.3% (inactive)
Cc1ccc(SCCC(=O)OCC(=O)Nc2ncc(Cl)cc2Cl)cc1	82% (active)
CCCCSc1nc2c(c(=O)n1CC)SC(C)C2 (centres undefined)	97.1% (active)
O=C(Nc1cccnc1)c1cc([N+](=O)[O-])ccc1Cl	-9.19% (inactive)
CCOc1ccc(-c2nc(N)ncc2-c2ccccc2OC)c(O)c1	16.1% (inactive)
CC(c1ccco1)N(C(=O)Nc1ccccc1)C1CCCCC1 (centres undefined)	36.4% (inactive)
CC(C)(C)c1cc(P(=O)(c2ccccc2)c2ccccc2)ccc1O	9.08% (inactive)
CCc1ccc2c(c1)C(c1ccc([N+](=O)[O-])cc1)=NNC(c1ccccc1)=N2	93.7% (active)
O=C(Nc1ccccc1)N1CCN(C2c3ccccc3-c3ccccc32)CC1	12.3% (inactive)
O=C(O)c1ccc(/C=N/Nc2nc(N3CCCCC3)nc(N3CCCCC3)n2)cc1	5.9% (inactive)
COc1ccc(NS(=O)(=O)c2ccc(NC(=S)NC(=O)/C=C/c3ccc(C)cc3)cc2)nn1	95.5% (active)
CC(=O)Nc1ccc(/C(C)=N/NC(=O)CN(c2ccccc2Br)S(C)(=O)=O)cc1	91.8% (active)
O=C(Nc1ccccc1)C1CC(=O)n2c(nc3ccccc32)N1 (centres undefined)	3.28% (inactive)
COc1ccc(C2/C=C\CN(S(=O)(=O)c3cccs3)CC(=O)N2Cc2ccc(F)cc2)cc1 (centres undefined)	4.62% (inactive)
CCc1cc(Br)ccc1NC(=O)C1CCCO1 (centres undefined)	-17.3% (inactive)
N#CCCCn1c(O)c(N=NC(=O)C(O)c2ccccc2)c2ccccc21 (centres undefined)	11.1% (inactive)
O=C(COC(=O)c1ccccn1)Nc1cccc2ccccc12	-19.7% (inactive)
CC(C)Cc1nc(Cl)c(C#N)c2c1CCC2	17.9% (inactive)
CCOC(=O)C1=C(O)CSC1=Nc1cccc(Cl)c1	12.7% (inactive)
CCN(CC)CCC(c1ccc2c(c1)OCO2)c1c(OC)cc(OC)c2c(-c3ccccc3)cc(=O)oc12 (centres undefined)	-37.9% (inactive)

Structure (SMILES)	inhibition
Cc1cccc(N(C)C(=O)c2cc3c(=O)[nH]c4ccc(C)cc4c3s2)c1	80.4% (active)
O=C(COc1ccc(Cl)cc1)N1CCN(S(=O)(=O)c2ccc(Cl)cc2)CC1	42.3% (inactive)
COc1ccc(CCNC(=O)c2ccco2)cc1	14.1% (inactive)
COc1ccc(CCNC(=O)C2CC3Cn4c(nc5cc(C)c(C)cc54)C3N2C)cc1 (centres undefined)	-11.2% (inactive)
CCn1c(SCC(=O)N/N=C/c2ccncc2)nc2ccccc21	24.8% (inactive)
CC(/C=C/c1ccco1)=N/NC(=O)C1COc2ccccc2O1 (centres undefined)	0.12% (inactive)
c1ccc(-n2cccc2)c(N2CCCCC2)c1	-6% (inactive)
CCCc1nc2c(c(=O)c3ccccc3n2C)c(=O)n1C1CCCCCC1	95.5% (active)
COc1cc(N2C(=O)CC3(CCCC3)CC2=O)cc(OC)c1OC	-7% (inactive)
CCOc1ccc(/C(O)=C2\C(=O)C(=O)N(c3ccc(OC)cc3)C2c2ccccc2[N+](=O)[O-])cc1 (centres undefined)	-9.44% (inactive)
O=C(NC1CC1)c1ccc(-c2ccccc2)cc1	-3.76% (inactive)
CSCC[C@H](NC(=O)NC1CCCC1)C(=O)O	-0.23% (inactive)
CC[C@@H](C)[C@@H](C(=O)N1CCN(C(=O)OC(C)(C)C)CC1)n1cc(CCC(=O)O)nn1	-7.63% (inactive)
CCCCn1c(=S)[nH]c2ccccc2c1=O	-18.6% (inactive)
CCOC(=O)C1=C(c2ccccc2)NC(=S)NC1c1ccc(Cl)cc1 (centres undefined)	18% (inactive)
CSCC[C@H](NC(=O)CCCn1nnc2ccccc2c1=O)C(=O)O	4.06% (inactive)
CCCCCC(O)c1cccc(OCc2ccc3ccccc3n2)c1 (centres undefined)	88.4% (active) and -8.07% (inactive)
S=C(NCCc1ccccc1)Nc1ccccc1	-23.1% (inactive)
Cc1ccc2nc(-c3ccccc3)cc(C(=O)O)c2c1	-1.51% (inactive)
Cc1ccc(C(=O)c2c(NC(=O)c3ccccc3)sc(C)c2C)cc1	53.1% (inactive)
S=C(NNC(=S)NC1CC2C=CC1C2)NC1CC2C=CC1C2 (centres undefined)	9.31% (inactive)
CCOC(=O)C1=C(CSc2nccn2C)NC(=O)NC1c1ccc(OC)cc1 (centres undefined)	34.2% (inactive)
Cc1ccc(NC(=O)C(C)c2cccc(C(=O)c3ccccc3)c2)cc1 (centres undefined)	19.2% (inactive)
Nc1nc(SCCOc2ccccc2)n[nH]1	-32% (inactive)

Source: PubChem BioAssay AID2732 (Emory University Molecular Libraries Screening Center, 2010)
